This is part of a sample that, as a whole, favours compounds with a hit. Of some 83,000 tested, about 20% had one in any assay.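 Negative percent growth values reflect cell death: -40 means 40% of the cells present at the start died, and -100 means all died.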 Values without a mark were called inactive. Activity calls are given as the source filed them. Rule for the calls: active = growth percent below 10; inactive = the rest.
Tests used:
Assay in all cases: NCI-60 one-dose screen, 48 h (100 = growth as untreated, 0 = no growth, -100 = all killed)
[1] = test system: SK-MEL-2 melanoma; conditions: 10 µM unless noted
[2] = test system: EKVX NSCLC; conditions: 10 µM
[3] = test system: SN12C renal; conditions: 10 µM unless noted
[4] = test system: UO-31 renal; conditions: 10 µM unless noted
[5] = test system: TK-10 renal; conditions: 10 µM unless noted
[6] = test system: ACHN renal; conditions: 10 µM unless noted
[7] = test system: CAKI-1 renal; conditions: 10 µM unless noted
[8] = test system: A498 renal; conditions: 10 µM unless noted
[9] = test system: CCRF-CEM leukemia; conditions: 10 µM
[10] = test system: MOLT-4 leukemia; conditions: 10 µM unless noted
[11] = test system: SR leukemia; conditions: 10 µM unless noted
[12] = test system: RPMI-8226 leukemia; conditions: 10 µM unless noted
[13] = test system: OVCAR-8 ovarian; conditions: 10 µM unless noted
[14] = test system: OVCAR-5 ovarian; conditions: 10 µM unless noted
[15] = test system: OVCAR-4 ovarian; conditions: 10 µM unless noted
[16] = test system: SK-OV-3 ovarian; conditions: 10 µM unless noted
[17] = test system: IGROV1 ovarian; conditions: 10 µM unless noted
[18] = test system: OVCAR-3 ovarian; conditions: 10 µM unless noted
[19] = test system: HS 578T breast; conditions: 10 µM unless noted
[20] = test system: NCI/ADR-RES ovarian; conditions: 10 µM unless noted

| Structure (SMILES) | growth [1] | growth [2] | growth [3] | growth [4] | growth [5] | growth [6] | growth [7] | growth [8] | growth [9] | growth [10] | growth [11] | growth [12] | growth [13] | growth [14] | growth [15] | growth [16] | growth [17] | growth [18] | growth [19] | growth [20] |
| --- | --- | --- | --- | --- | --- | --- | --- | --- | --- | --- | --- | --- | --- | --- | --- | --- | --- | --- | --- | --- |
| Brc1ccc(-c2nc3ccccc3s2)cc1 | 105% | 75.4% | 95% | 59.5% | 142% | 92% | 73.4% | 77.2% | 95.5% | 88.1% | 86.9% | 94.4% | 106% | 90.9% | 93.5% | 91.8% | 73.9% | 99% | 89.6% | 99.3% |
| O=C(Nc1ccc(Cl)cn1)C1(c2ccccc2)CCCCC1 | 116% | 96% | 106% | 181% | 126% | 112% | 120% | 141% | 14.1% | 63.3% | -14.5% (active) | 93% | 113% | 102% | 91.6% | 117% | 534% | 118% | 107% | 125% |
| COC1NC(Cl)=C(C#N)C(C#N)(C#N)C1(C)C (stereo not given) | 99.1% | 86.4% | 104% | 85.5% | 113% | 105% | 104% | 110% | 109% | 89.2% | 98.7% | 127% | 107% | 31.6% | 111% | 113% | -21.4% (active) | 123% | 104% | 120% |
| COc1ccc2sc(-n3nc4nc5n(c(=O)c4c3N)-c3ccccc3Sc3ccccc3-5)nc2c1 | 81.5% | 42.1% | 76.7% | 31.8% | 102% | 72.3% | 57.7% | 117% | 68.1% | 49.4% | 65.2% | 45.5% | 81.7% | 126% | 66.4% | 91.8% | 67.9% | 76.6% | 90.6% | 74% |
| Clc1ccc(N/N=C/c2ccccn2)nc1 | 37.4% | 5.55% (active) | 14.4% | -12% (active) | 26.7% | 5.14% (active) | 8.53% (active) | -3.65% (active) | 11.6% | 5.02% (active) | 6.32% (active) | 26.3% | 18.1% | 30.3% | 6.01% (active) | 27.2% | 11.2% | 22.3% | 60.1% | -1.35% (active) |
| COc1ccc(Cn2cc3c(c2)-c2oncc2CC3)cc1OC | 43% | 43.7% | 38.9% | 44.1% | 65.2% | 44.3% | 21.9% | 21.4% | 14.9% | 31% | 16.8% | 35.1% | 24.5% | 40.3% | 43.4% | -12.4% (active) | 17.6% | -27.4% (active) | 2.04% (active) | 1.63% (active) |
| COc1cc(-c2nc3c(c(C)nc4c3nnn4-c3ccccc3)c(=O)o2)cc(OC)c1OC | 107% | 115% | 102% | 87.9% | 104% | 103% | 94.8% | 61.1% | 96.2% | 102% | 108% | 105% | 107% | 103% | 114% | 115% | 112% | 116% | 103% | 115% |
| Cc1ccnc2c(NC(C)CCCN)cc(O)c(O)c12 (stereo not given) | 91.9% | 93.8% | 27.2% | 83.7% | 109% | 99.5% | 89.3% | 93.5% | 39.6% | 54.1% | 79.7% | 95.2% | 64.9% | 79.7% | 20% | 99.9% | 103% | 59.8% | 80.6% | 87.5% |
| CC(=O)Nc1nc(C)c(C(=O)NNS(=O)(=O)c2ccccc2)s1 | 2.86% (active) | 113% | 105% | 91.8% | 161% | 115% | 121% | 121% | 114% | 117% | 155% | 135% | 101% | 106% | 112% | 109% | 9.33% (active) | 136% | 112% | 118% |
| CC(=O)N1N=C(c2ccc(Cl)cc2)CC1c1cn(-c2ccccc2)nc1-c1ccc([N+](=O)[O-])cc1 (stereo not given) | 129% | 98.8% | 96.8% | 107% | 111% | 96.8% | 83.5% | 109% | 105% | 110% | 120% | 101% | 102% | 94% | 85.6% | 96.5% | 122% | 106% | 125% | 135% |
| Cc1nc2c(nnn2-c2ccccc2)c2nc(-c3ccc(Cl)cc3)oc(=O)c12 | 107% | 110% | 104% | 83% | 108% | 107% | 94.7% | 105% | 103% | 113% | 103% | 108% | 110% | 104% | 114% | 119% | 111% | 118% | 107% | 113% |
| CC(=O)Nc1nc(C)c(C(=O)NNC(=O)Nc2ccccc2)s1 | 29.9% | 153% | 92.3% | 77.7% | 159% | 93.3% | 140% | 90.7% | 79.8% | 115% | 95.9% | 91.7% | 113% | 108% | 109% | 105% | 141% | 100% | 102% | 98.6% |
| C=CC1CN2CCC1CC2C(O)c1ccnc2ccc(OC)cc12 (stereo not given) | 2.09% (active) | 102% | 98.7% | 60.2% | 108% | 97.9% | 103% | 108% | 106% | 106% | 113% | 108% | 88.4% | 93.1% | 102% | 93.9% | -5.34% (active) | 105% | 99.9% | 107% |
| O=C(Nn1cnc2ccccc21)N1CCCC1 | 116% | 94% | 106% | 88.1% | 113% | 99.1% | 98.8% | 115% | 127% | 87.1% | 76.5% | 150% | 106% | 95.7% | 118% | 104% | 39.4% | 104% | 104% | 119% |
| COc1ccc2nc3cc(Cl)ccc3c(NCCCNC(C)=O)c2c1 | 52.3% | 68.5% | 38.1% | 21.2% | 44.2% | 16.1% | 40.6% | 22.6% | 39% | 26.5% | 21% | 37.2% | 26.8% | 39.1% | 49.2% | 49.7% | 36.2% | 45.8% | 60.4% | 41.4% |
| CCOC(=O)NC1=NCC(C)(C)S1 | 102% | 98.2% | 93.8% | 86.9% | 98.4% | 107% | 99.7% | 68.4% | 98.4% | 83.8% | 104% | 108% | 104% | 98.9% | 102% | 95.2% | 111% | 97.4% | 98.7% | 103% |

— PubChem BioAssay (NCI)
